Experimental data published in PubChem BioAssay (NCATS).
“And” between values parts separate entries of the source, which are not always exact repeats. Identical values can stand only once. Results filed as inconclusive are left out. The source made the active and inactive calls. The call rests on the fitted dose curve; in most records, active means well fitted inhibition curve with a large enough effect; inconclusive means small, poorly fitted or top-dose-only effect; inactive means flat fitted curve, though single readings scatter.

Key:
Assay in all cases: qHTS profiling for inhibitors of Plasmodium falciparum proliferation (AID 504749); further: nearly all actives have a fitted effect of over 60% in size
Settings in all cases: P. falciparum in erythrocytes, SYBR Green DNA, 72 h; series mostly up to 28.7 µM
CP305 = system: CP305
Outline: (§1)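 SYBR Green fluorescence (ex 485 nm, em 535 nm) reports parasite DNA after 72 h compound exposure of infected red cells at 0.3% parasitemia, 2.5% hematocrit; signal normalized to 0.29 uM artemisinin and vehicle wells.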

CP315 = system: CP315
Outline: as §1

CP325 = system: CP325
Outline: as §1

CP329 = system: CP329
Outline: as §1

CP335 = system: CP335
Outline: as §1

DFO2036 = system: DFO2036
Outline: as §1

DIV14 = system: DIV14
Outline: as §1

DIV17 = system: DIV17
Outline: as §1

DIV30 = system: DIV30
Outline: as §1

Dd2 = system: Dd2
Outline: as §1

Measured: Potency
Potency means the concentration at half of the fitted maximal effect.

NC(=O)CN1CCCC1=O
inactive: CP305 | CP315 | CP325 | CP329 | CP335 | DFO2036 | DIV14 | DIV17 | DIV30 | Dd2

CC(C)[N+](C)(CCC(C(N)=O)(c1ccccc1)c1ccccc1)C(C)C
inactive: CP305 | CP315 | CP325 | CP329 | CP335 | DFO2036 | DIV14 | DIV17 | DIV30 | Dd2

O=C(O)c1nn(Cc2ccc(Cl)cc2Cl)c2ccccc12
inactive: CP305 | CP315 | CP325 | CP329 | CP335 | DFO2036 | DIV14 | DIV17 | DIV30 | Dd2

CCCCCCCCCCCC[N+](C)(C)CCOc1ccccc1
active: CP305 8.49 µM | CP315 15.1 µM | CP325 9.53 µM | CP329 13.5 µM | CP335 6.01 µM | DFO2036 5.01 µM | DIV14 5.36 µM | DIV17 8.49 µM | DIV30 13.5 µM | Dd2 3.55 µM

CC(C)NCC(O)c1ccc(N)c(C#N)c1 (centres undefined)
inactive: CP305 | CP315 | CP325 | CP329 | CP335 | DFO2036 | DIV14 | DIV17 | DIV30 | Dd2

CCC(=O)O[C@H]1CC[C@H]2[C@@H]3CCC4=CC(=O)CC[C@]4(C)[C@H]3CC[C@]12C
inactive: CP305 | CP315 | CP325 | CP329 | CP335 | DFO2036 | DIV14 | DIV17 | DIV30 | Dd2

CN(C)C(=S)SSC(=S)N(C)C
active: CP305 2.39 µM | CP315 4.78 µM | CP325 2.39 µM | CP329 3.79 µM | CP335 1.51 µM | DFO2036 2.82 µM | DIV14 1.9 µM | DIV17 1.51 µM | DIV30 1.69 µM | Dd2 1 µM

C[C@]12CC[C@H]3[C@@H](CC=C4C[C@@H](O)CC[C@@]43C)[C@@H]1CC[C@@H]2O
inactive: CP305 | CP315 | CP325 | CP329 | CP335 | DFO2036 | DIV14 | DIV17 | DIV30 | Dd2

O=c1n(Cl)c(=O)n(Cl)c(=O)n1Cl
inactive: CP305 | CP315 | CP325 | CP329 | CP335 | DFO2036 | DIV14 | DIV17 | DIV30 | Dd2

CCN(CC)C(C)C(=O)c1ccccc1 (centres undefined)
inactive: CP305 | CP315 | CP325 | CP329 | CP335 | DFO2036 | DIV14 | DIV17 | DIV30 | Dd2

COP(=O)(OC)C(O)C(Cl)(Cl)Cl (centres undefined)
inactive: CP305 | CP315 | CP325 | CP329 | CP335 | DFO2036 | DIV14 | DIV17 | DIV30 | Dd2

Cc1ccc(N=CN(C)C=Nc2ccc(C)cc2C)c(C)c1
inactive: CP305 | CP315 | CP325 | CP329 | CP335 | DFO2036 | DIV14 | DIV17 | DIV30 | Dd2

NCc1cccnc1
inactive: CP305 | CP315 | CP325 | CP329 | CP335 | DFO2036 | DIV14 | DIV17 | DIV30 | Dd2

C[N+](C)(C)CCOC(=O)C(O)(c1ccccc1)c1ccccc1
inactive: CP305 | CP315 | CP325 | CP329 | CP335 | DFO2036 | DIV14 | DIV17 | DIV30 | Dd2

OC(O)C(Cl)(Cl)Cl
inactive: CP305 | CP315 | CP325 | CP329 | CP335 | DFO2036 | DIV14 | DIV17 | DIV30 | Dd2

COP(=S)(OC)Oc1ccc(Sc2ccc(OP(=S)(OC)OC)cc2)cc1
inactive: CP305 | CP315 | CP325 | CP329 | CP335 | DFO2036 | DIV14 | DIV17 | DIV30 | Dd2

CCN(Cc1ccc(Cl)nc1)/C(=C/[N+](=O)[O-])NC
inactive: CP305 | CP315 | CP325 | CP329 | CP335 | DFO2036 | DIV14 | DIV17 | DIV30 | Dd2

CC[n+]1c(-c2ccccc2)c2cc(N)ccc2c2ccc(N)cc21
active: CP305 84.9 nM and 379 nM | CP315 478 nM and 1.69 µM | CP325 95.3 nM and 379 nM | CP329 107 nM and 426 nM | CP335 84.9 nM and 239 nM | DFO2036 89.1 nM and 251 nM | DIV14 53.6 nM and 107 nM | DIV17 53.6 nM and 151 nM | DIV30 426 nM and 1.9 µM | Dd2 20 nM and 100 nM

CC(C)C(Br)C(=O)NC(N)=O (centres undefined)
inactive: CP305 | CP315 | CP325 | CP329 | CP335 | DFO2036 | DIV14 | DIV17 | DIV30 | Dd2

CCS(=O)(=O)C(C)(C)S(=O)(=O)CC
inactive: CP305 | CP315 | CP325 | CP329 | CP335 | DFO2036 | DIV14 | DIV17 | DIV30 | Dd2

Oc1c(Br)cc(Br)cc1Br
inactive: CP305 | CP315 | CP325 | CP329 | CP335 | DFO2036 | DIV14 | DIV17 | DIV30 | Dd2

C[C@H]1C(=O)O[C@@H]2CCN3CC=C(COC(=O)[C@](C)(O)[C@]1(C)O)[C@H]23
inactive: CP305 | CP315 | CP325 | CP329 | CP335 | DFO2036 | DIV14 | DIV17 | DIV30 | Dd2

Cc1ncc2n1-c1ccc(Cl)cc1C(c1ccccc1F)=NC2
inactive: CP305 | CP315 | CP325 | CP329 | CP335 | DFO2036 | DIV14 | DIV17 | DIV30 | Dd2

CCCCCCCCC(=O)NCc1ccc(O)c(OC)c1
inactive: CP305 | CP315 | CP325 | CP329 | CP335 | DFO2036 | DIV14 | DIV17 | DIV30 | Dd2

NC(=O)OCCCc1ccccc1
inactive: CP305 | CP315 | CP325 | CP329 | CP335 | DFO2036 | DIV14 | DIV17 | DIV30 | Dd2

CCC1(CC)C(=O)NC(=O)NC1=O
inactive: CP305 | CP315 | CP325 | CP329 | CP335 | DFO2036 | DIV14 | DIV17 | DIV30 | Dd2

CCNc1nc(Cl)nc(NCC)n1
inactive: CP305 | CP315 | CP325 | CP329 | CP335 | DFO2036 | DIV14 | DIV17 | DIV30 | Dd2

c1ccc2nc(N3CCNCC3)ccc2c1
inactive: CP305 | CP315 | CP325 | CP329 | CP335 | DFO2036 | DIV14 | DIV17 | DIV30 | Dd2

COC(=O)C1=CCCN(C)C1
inactive: CP305 | CP315 | CP325 | CP329 | CP335 | DFO2036 | DIV14 | DIV17 | DIV30 | Dd2

CCOC(=O)NC(O)C(Cl)(Cl)Cl (centres undefined)
inactive: CP305 | CP315 | CP325 | CP329 | CP335 | DFO2036 | DIV14 | DIV17 | DIV30 | Dd2

COP(=O)(OC)OC=C(Cl)Cl
inactive: CP305 | CP315 | CP325 | CP329 | CP335 | DFO2036 | DIV14 | DIV17 | DIV30 | Dd2

Cc1c(Cl)c(=O)oc2cc(OP(=O)(OCCCl)OCCCl)ccc12
active: CP305 6.75 µM | CP325 13.5 µM | CP329 12 µM | DFO2036 10 µM | DIV14 8.49 µM

Oc1ccc2[nH]cc(CCCCN3CC=C(c4ccccc4)CC3)c2c1
active: CP315 16.9 µM | DFO2036 10 µM | DIV14 13.5 µM | DIV17 13.5 µM | Dd2 11.2 µM

O=C(CCCN1CCC(n2c(=O)[nH]c3ccccc32)CC1)c1ccc(F)cc1
active: CP305 5.1 µM | CP325 5.1 µM | CP335 1.44 µM | DFO2036 1.58 µM | DIV14 0.642 µM | DIV17 0.642 µM | DIV30 2.56 µM | Dd2 1 µM

CC[C@]1(O)CC[C@H]2[C@@H]3CCC4=CCCC[C@@H]4[C@H]3CC[C@@]21C
inactive: CP315 | CP325 | CP329 | CP335 | Dd2

CN1C[C@@H](NS(=O)(=O)N(C)C)C[C@@H]2c3cccc4c3c(cn4C)C[C@H]21
inactive: CP305 | CP315 | CP325 | DFO2036 | DIV14 | DIV17

CN1CCc2cc(Cl)c(O)cc2[C@H]2c3ccccc3CC[C@@H]21
active: CP335 8.49 µM | Dd2 10 µM
inactive: CP315 | CP325

CC(C)(O)C(Cl)(Cl)Cl
active: CP305 6.01 µM | CP325 12 µM | CP335 2.39 µM | DFO2036 3.55 µM | DIV14 1.51 µM | DIV17 1.51 µM | DIV30 5.36 µM | Dd2 2.51 µM

COc1ccc(C(=O)N2CCCC2=O)cc1
inactive: CP305 | CP315 | CP325 | CP329 | CP335 | DFO2036 | DIV14 | DIV30 | Dd2

N#Cc1nn(-c2c(Cl)cc(C(F)(F)F)cc2Cl)c(N)c1S(=O)C(F)(F)F (centres undefined)
active: CP305 7.57 µM | CP329 7.57 µM | CP335 13.5 µM | DIV14 4.78 µM | DIV17 7.57 µM | DIV30 9.53 µM

CNC(=O)Oc1cccc2ccccc12
inactive: CP305 | CP325 | CP329 | CP335 | DFO2036 | DIV17 | DIV30 | Dd2
